# Reference: PubChem BioAssay (NCATS)
# Values joined by “and” are separate entries in the source; they are usually repeats but may differ in a detail not shown here. Identical values can stand only once. Records with an inconclusive call do not appear. Entries that show only a call come without a potency. A number with no mark means an inactive call. Active and inactive are the calls of the source. Calls come from the whole dose curve; as a rule, active = well fitted inhibition curve with a large enough effect; inconclusive = small, poorly fitted or top-dose-only effect; inactive = flat fitted curve, though single readings scatter.
# What was measured:
# [1] = tested on: Dd2; assay: qHTS profiling for inhibitors of Plasmodium falciparum proliferation (AID 504749); conditions: P. falciparum in erythrocytes, SYBR Green DNA, 72 h; series mostly up to 28.7 µM
# Procedure, shortened: (§1)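 Infected RBCs, 0.3% parasitemia/2.5% Hct final; cpd 72 h, 37 C, 5% CO2; lysis buffer with saponin/triton/SYBR Green I, o/n RT dark; FI 485/535; norm. to artemisinin (0.29 uM) and DMSO.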
# [2] = tested on: ECU; assay: as above; conditions: P. falciparum in erythrocytes, SYBR Green DNA, 72 h; series mostly up to 28.7 µM
# Procedure, shortened: as §1
# [3] = tested on: FAB9; assay: as above; conditions: P. falciparum in erythrocytes, SYBR Green DNA, 72 h; series mostly up to 28.7 µM
# Procedure, shortened: as §1
# [4] = tested on: HB3; assay: as above; conditions: P. falciparum in erythrocytes, SYBR Green DNA, 72 h; series mostly up to 28.7 µM
# Procedure, shortened: as §1
# [5] = tested on: JCK; assay: as above; conditions: P. falciparum in erythrocytes, SYBR Green DNA, 72 h; series mostly up to 28.7 µM
# Procedure, shortened: as §1
# [6] = tested on: PAD; assay: as above; conditions: P. falciparum in erythrocytes, SYBR Green DNA, 72 h; series mostly up to 28.7 µM
# Procedure, shortened: as §1
# [7] = tested on: PC49; assay: as above; conditions: P. falciparum in erythrocytes, SYBR Green DNA, 72 h; series mostly up to 28.7 µM
# Procedure, shortened: as §1
# [8] = tested on: SC27B; assay: as above; conditions: P. falciparum in erythrocytes, SYBR Green DNA, 72 h; series mostly up to 28.7 µM
# Procedure, shortened: as §1
# [9] = tested on: TAB109; assay: as above; conditions: P. falciparum in erythrocytes, SYBR Green DNA, 72 h; series mostly up to 28.7 µM
# Procedure, shortened: as §1
# [10] = tested on: TAB113; assay: as above; conditions: P. falciparum in erythrocytes, SYBR Green DNA, 72 h; series mostly up to 28.7 µM
# Procedure, shortened: as §1
# [11] = tested on: TAB165; assay: as above; conditions: P. falciparum in erythrocytes, SYBR Green DNA, 72 h; series mostly up to 28.7 µM
# Procedure, shortened: as §1
# [12] = tested on: CRL-7250; assay: Cytotoxic Profiling of Annotated Libraries Using Quantitative High-Throughput Screening (AID 1296008); conditions: Five cell lines viability, CellTiter-Glo ATP luminescence, 48-72 h; max response: hits give low values
# Procedure, shortened: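 Cytotoxicity was measured as CellTiter-Glo ATP luminescence, read after 10 min at room temperature. Compound treatment of the cells lasted 48 or 72 hr at 37 degrees Celsius in a qHTS format.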
# [13] = tested on: GB4; assay: qHTS profiling for inhibitors of Plasmodium falciparum proliferation (AID 504749); conditions: P. falciparum in erythrocytes, SYBR Green DNA, 72 h; series mostly up to 28.7 µM
# Procedure, shortened: as §1
# [14] = tested on: ICS; assay: as above; conditions: P. falciparum in erythrocytes, SYBR Green DNA, 72 h; series mostly up to 28.7 µM
# Procedure, shortened: as §1
# [15] = tested on: N140; assay: as above; conditions: P. falciparum in erythrocytes, SYBR Green DNA, 72 h; series mostly up to 28.7 µM
# Procedure, shortened: as §1
# [16] = tested on: P93_24; assay: as above; conditions: P. falciparum in erythrocytes, SYBR Green DNA, 72 h; series mostly up to 28.7 µM
# Procedure, shortened: as §1
# [17] = tested on: P94_40; assay: as above; conditions: P. falciparum in erythrocytes, SYBR Green DNA, 72 h; series mostly up to 28.7 µM
# Procedure, shortened: as §1
# [18] = tested on: PC15; assay: as above; conditions: P. falciparum in erythrocytes, SYBR Green DNA, 72 h; series mostly up to 28.7 µM
# Procedure, shortened: as §1
# [19] = tested on: PC26; assay: as above; conditions: P. falciparum in erythrocytes, SYBR Green DNA, 72 h; series mostly up to 28.7 µM
# Procedure, shortened: as §1
# [20] = tested on: W2; assay: as above; conditions: P. falciparum in erythrocytes, SYBR Green DNA, 72 h; series mostly up to 28.7 µM
# Procedure, shortened: as §1
# Note: nearly all actives have a fitted effect of over 60% in size.
# Potency is the fitted concentration of half-maximal effect.
structure (smiles),measurement,setting,value
Cn1cnc([N+](=O)[O-])c1Sc1ncnc2nc[nH]c12,Potency,[1],inactive
same,Potency,[2],8.91 µM (active)
same,Potency,[3],inactive
same,Potency,[4],inactive
same,Potency,[5],inactive
same,Potency,[6],inactive
same,Potency,[7],inactive
same,Potency,[8],inactive
same,Potency,[9],inactive
same,Potency,[10],inactive
same,Potency,[11],11.2 µM (active)
same,Potency,[12],3.4 µM (active) and 10.6 µM (active)
OC(CN1CCC(Cc2ccc(F)cc2)CC1)c1ccc(Cl)cc1 (configuration not stated),Potency,[1],2.51 µM (active)
same,Potency,[2],1.58 µM (active)
same,Potency,[13],1.2 µM (active)
same,Potency,[4],8.91 µM (active)
same,Potency,[14],0.355 µM (active)
same,Potency,[5],2 µM (active)
same,Potency,[15],0.794 µM (active)
same,Potency,[16],1.58 µM (active)
same,Potency,[17],1.58 µM (active)
same,Potency,[6],0.631 µM (active)
same,Potency,[18],2 µM (active)
same,Potency,[19],1.51 µM (active)
same,Potency,[7],1.58 µM (active)
same,Potency,[8],1.58 µM (active)
same,Potency,[9],1.78 µM (active)
same,Potency,[10],1.41 µM (active)
same,Potency,[11],1.26 µM (active)
same,Potency,[20],0.379 µM (active)
same,max response,[12],0.243% and -6.71%
N#Cc1ccc(C(c2ccc(C#N)cc2)n2cncn2)cc1,Potency,[1],inactive
same,Potency,[2],inactive
same,Potency,[3],inactive
same,Potency,[13],inactive
same,Potency,[4],inactive
same,Potency,[14],inactive
same,Potency,[5],inactive
same,Potency,[15],inactive
same,Potency,[16],inactive
same,Potency,[17],inactive
same,Potency,[6],inactive
same,Potency,[18],inactive
same,Potency,[19],inactive
same,Potency,[7],inactive
same,Potency,[8],inactive
same,Potency,[9],inactive
same,Potency,[10],inactive
same,Potency,[11],inactive
same,Potency,[20],inactive
NNCCc1ccccc1,Potency,[1],inactive
same,Potency,[2],inactive
same,Potency,[3],inactive
same,Potency,[13],inactive
same,Potency,[4],inactive
same,Potency,[5],inactive
same,Potency,[15],inactive
same,Potency,[16],inactive
same,Potency,[6],inactive
same,Potency,[18],inactive
same,Potency,[19],inactive
same,Potency,[7],inactive
same,Potency,[8],inactive
same,Potency,[9],inactive
same,Potency,[10],inactive
same,outcome,[12],inactive
CNC[C@H](O)c1cccc(O)c1,Potency,[1],inactive
same,Potency,[2],inactive
same,Potency,[3],inactive
same,Potency,[13],inactive
same,Potency,[4],inactive
same,Potency,[14],inactive
same,Potency,[5],inactive
same,Potency,[15],inactive
same,Potency,[16],inactive
same,Potency,[17],inactive
same,Potency,[18],inactive
same,Potency,[19],inactive
same,Potency,[7],inactive
same,Potency,[8],inactive
same,Potency,[9],inactive
same,Potency,[10],inactive
same,Potency,[11],inactive
same,max response,[12],-1.79% and -10.1%
CN1CCN(CCCN2c3ccccc3Sc3ccc(C(F)(F)F)cc32)CC1,Potency,[1],12.6 µM (active)
same,Potency,[3],inactive
same,Potency,[13],7.57 µM (active)
same,Potency,[14],8.91 µM (active)
same,Potency,[15],8.91 µM (active)
same,Potency,[16],2.24 µM (active)
same,Potency,[17],12.6 µM (active)
same,Potency,[6],12.6 µM (active)
same,Potency,[18],10 µM (active)
same,Potency,[19],13.5 µM (active)
same,Potency,[9],11.2 µM (active)
same,Potency,[10],inactive
same,Potency,[20],4.78 µM (active)
Cc1cc2c(C(C)C)c(O)c(O)c(C=O)c2c(O)c1-c1c(C)cc2c(C(C)C)c(O)c(O)c(C=O)c2c1O,Potency,[1],11.2 µM (active)
same,Potency,[3],inactive
same,Potency,[14],5.01 µM (active)
NCCc1ccc(O)c(O)c1,Potency,[1],inactive
same,Potency,[2],inactive
same,Potency,[3],inactive
same,Potency,[13],inactive
same,Potency,[4],inactive
same,Potency,[14],inactive
same,Potency,[5],inactive
same,Potency,[16],inactive
same,Potency,[17],inactive
same,Potency,[6],inactive
same,Potency,[18],inactive
same,Potency,[19],inactive
same,Potency,[7],inactive
same,Potency,[8],inactive
same,Potency,[9],inactive
same,Potency,[10],inactive
same,Potency,[11],inactive
same,max response,[12],1.67% and -14%
Nc1ccc(S(=O)(=O)Nc2ccnn2-c2ccccc2)cc1,Potency,[1],inactive
same,Potency,[2],inactive
same,Potency,[3],inactive
same,Potency,[13],inactive
same,Potency,[4],inactive
same,Potency,[14],inactive
same,Potency,[5],inactive
same,Potency,[15],inactive
same,Potency,[16],inactive
same,Potency,[17],inactive
same,Potency,[6],inactive
same,Potency,[18],inactive
same,Potency,[19],inactive
same,Potency,[7],inactive
same,Potency,[8],inactive
same,Potency,[9],inactive
same,Potency,[10],inactive
same,Potency,[11],inactive
same,Potency,[20],inactive
same,outcome,[12],inactive
N=c1nc(N2CCCCC2)cc(N)n1O,Potency,[1],inactive
same,Potency,[2],inactive
same,Potency,[3],inactive
same,Potency,[13],inactive
same,Potency,[4],inactive
same,Potency,[14],inactive
same,Potency,[5],inactive
same,Potency,[15],inactive
same,Potency,[16],inactive
same,Potency,[17],inactive
same,Potency,[6],inactive
same,Potency,[18],inactive
same,Potency,[19],inactive
same,Potency,[7],inactive
same,Potency,[8],inactive
same,Potency,[9],inactive
same,Potency,[10],inactive
same,Potency,[11],inactive
same,Potency,[20],inactive
same,max response,[12],-9.52% and -1.74%
Cc1ccccc1C(OCCN(C)C)c1ccccc1 (configuration not stated),Potency,[1],inactive
same,Potency,[2],inactive
same,Potency,[3],inactive
same,Potency,[4],inactive
same,Potency,[15],12.6 µM (active)
same,Potency,[6],inactive
same,Potency,[7],inactive
same,Potency,[11],7.94 µM (active)
same,Potency,[20],4.26 µM (active)
same,outcome,[12],inactive
NCCCC(N)(C(=O)O)C(F)F (configuration not stated),Potency,[1],inactive
same,Potency,[2],inactive
same,Potency,[3],inactive
same,Potency,[13],inactive
same,Potency,[4],inactive
same,Potency,[14],inactive
same,Potency,[5],inactive
same,Potency,[15],inactive
same,Potency,[16],inactive
same,Potency,[17],inactive
same,Potency,[6],inactive
same,Potency,[18],inactive
same,Potency,[19],inactive
same,Potency,[7],inactive
same,Potency,[8],inactive
same,Potency,[9],inactive
same,Potency,[10],inactive
same,Potency,[11],inactive
same,Potency,[20],inactive
same,max response,[12],-1.33% and -4.78%
CCOC(=O)C1=C[C@]2(CC)CCCN3CCc4c(n1c1ccccc41)[C@@H]32,Potency,[14],8.91 µM (active)
same,Potency,[15],12.6 µM (active)
same,Potency,[16],12.6 µM (active)
same,Potency,[19],15.1 µM (active)
same,Potency,[8],12.6 µM (active)
same,Potency,[9],10 µM (active)
same,Potency,[11],12.6 µM (active)
same,max response,[12],1.21%
same,outcome,[12],inactive
